Values without a mark were called inactive.

The subject of this test is Caenorhabditis elegans L1 (N2). Description: survival and reproduction score of C. elegans L1 (0: 0-10 living worms, 1: 11-20, 2: 21-50, 3: >50, 4: overgrown) (score 0-4); higher = more worms, less nematicidal, active = 1 or less; extreme values may be limits of the assay. The conditions noted are these: 60 µM; 6 days; temperature: 20 °C. The essentials: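 Each 96-well well received about 20 synchronized N2 L1 worms of C. elegans, E. coli HB101 and liquid NGM, plus compound pinned to 60 µM final (0.6% v/v DMSO). Sealed plates were incubated with shaking at 200 rpm, 20 °C, for 6 days. Survival and reproduction were rated under a dissection microscope as an ordinal score of living worms per well, averaged across biological replicates. The scale spanned 0 (0–10 worms) to 4 (overgrown, starved), and there were two replicates.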
Turning to `CC(=O)Nc1c(C)ccc(CNC(=O)CSc2nnc(-c3ccc(C(C)(C)C)cc3)o2)c1C`, the “survival and reproduction score” value is 4.
As to `COc1nc(-c2ccc(C)cc2)ccc1-c1noc(C)n1`, the “survival and reproduction score” value was 4.
`CNC(=O)c1ccccc1-c1nc(-c2ccc(Cl)cc2)no1`: the “survival and reproduction score” value is 4.
As for `c1ccc2cc(-c3nc(-c4ccncc4)no3)ccc2c1`, the “survival and reproduction score” value was 0 (active).
On to `COc1nc(-c2ccc(C)cc2)ccc1-c1noc(-c2cccc(C)c2)n1`, for which the “survival and reproduction score” value was 4.
For `COc1ccc(-c2noc(COc3ccc(F)cc3)n2)cc1`, the “survival and reproduction score” value was 4.
For the compound `COC(=O)c1ccc(CSc2nnc(-c3ccncc3)o2)cc1`, the “survival and reproduction score” value was 4.
For the compound `CC(=O)Nc1cccc(-c2nnc(SCc3ccccc3)o2)c1`, the “survival and reproduction score” value was 4.
Then `COc1ccc(OC(C)c2nc(-c3ccccn3)no2)cc1` (centres undefined), with 4.
Turning to `COc1ccccc1OCc1nc(-c2ccc(Cl)cc2)no1`, the “survival and reproduction score” value was 4.
As for `COC(=O)c1ccc(Cl)c(NC(=O)CSc2nnc(-c3ccc(Cl)cc3)o2)c1`, the “survival and reproduction score” value is 4.
Consider `CCc1ccc(OCc2nc(-c3ccccn3)no2)cc1`, for which the “survival and reproduction score” value is 3.
Take `Ic1cccc(-c2nc(-c3cccnc3)no2)c1`: the “survival and reproduction score” value was 4.
For `Cc1[nH]c2ccc(-c3nnc(SCC(=O)NCc4ccc(F)cc4)o3)cc2c1C`, the “survival and reproduction score” value is 4.
`Cc1ccc(SCc2nc(-c3cccc(C)c3)no2)cc1`: the “survival and reproduction score” value is 4.
For the compound `Cc1ccccc1-c1nnc(SCc2ccc(F)cc2)o1`, the “survival and reproduction score” value was 3.5.
Turning to `Fc1ccc(-c2noc(-c3ccc(F)cc3)n2)cc1`, the “survival and reproduction score” value is 0 (active).
As to `COc1ccc(-c2nnc(SCc3csc(N)n3)o2)cc1`, the “survival and reproduction score” value was 4.
Then `Cc1ccc(-c2noc(COc3ccc(Br)cc3)n2)cc1`, with 4.

Source of the values: the supplement of paper PMC11219838.
